Only some compounds are listed: those with a hit (about 2.4% of all), similar ones and a draw of the others.
D2 ag-1: Beta-Arrestin HTS for Positive Allosteric Modulators of the Human D2 Dopamine Receptor: Agonists; D(2) dopamine receptor (Homo sapiens), P14416; DiscoveRx PathHunter D2 beta-arrestin, luminescence, 90 min; 100% = 57 uM dopamine signal; activation, % (test concentration not listed); 0.084% of 360,000 active; in the data active = activation above about 40%; inconclusive = between about 15% and that limit
Target sequence (P14416 whole entry, looked up): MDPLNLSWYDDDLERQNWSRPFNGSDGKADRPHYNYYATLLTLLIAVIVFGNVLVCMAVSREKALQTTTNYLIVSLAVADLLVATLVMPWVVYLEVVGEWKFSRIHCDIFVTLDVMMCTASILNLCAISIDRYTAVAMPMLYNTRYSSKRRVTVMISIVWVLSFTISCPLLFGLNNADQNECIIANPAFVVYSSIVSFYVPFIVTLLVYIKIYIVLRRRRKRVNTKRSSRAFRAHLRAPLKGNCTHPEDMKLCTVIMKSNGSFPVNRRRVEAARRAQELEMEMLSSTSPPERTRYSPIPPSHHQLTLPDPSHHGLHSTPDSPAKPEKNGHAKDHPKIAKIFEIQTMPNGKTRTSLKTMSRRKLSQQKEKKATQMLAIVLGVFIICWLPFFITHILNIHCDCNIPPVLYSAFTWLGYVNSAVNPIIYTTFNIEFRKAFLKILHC
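DiscoveRx PathHunter D2 beta-arrestin cells (2,100/well) attached overnight, then compound-stimulated 90 min at 37 C in HBSS/10 mM HEPES/0.1% Tween-20 buffer; beta-galactosidase complementation read by luminescence after 1 h at ambient temperature. Dopamine 57 uM final (EC100) as control.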
D2 PAM-1: Beta-Arrestin HTS for Positive Allosteric Modulators of the Human D2 Dopamine Receptor: Potentiators. AID 624464, 2012. potentiation, % (no concentration beside the values). D(2) dopamine receptor (Homo sapiens), P14416. DiscoveRx D2 beta-arrestin cells, luminescence, 90 min; 100% = 57 uM dopamine signal. 0.23% of 360,000 active; in the data active = potentiation above about 50%; inconclusive = mostly about 30% to 49%
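D2 cells co-treated with compound plus 50 nM dopamine (EC20) for 90 min at 37 deg C to detect potentiation. Beta-arrestin recruitment was read as enzyme-fragment luminescence after 1 h at ambient temperature. Full response was set by 57 uM dopamine.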
D2 PAM-2: HTS Assay for Positive Allosteric Modulators of the Human D2 Dopamine Receptor: Primary Screen for Potentiators; D(2) dopamine receptor (Homo sapiens), P14416; HEK293 T-REx D2, calcium flux, EC20 dopamine potentiation; potentiation, % at 10 µM; 0.34% of 340,000 active; AID 485347, 2010;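 active = potentiation over 3 SD above the plate norm, cut at about 30% in these data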; note: 0% is about no effect
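Tetracycline-induced Hek293 Trex D2 cells, force-coupled to calcium, loaded with no-wash calcium dye. Compound added with 180 s kinetic read for agonism, then EC20 dopamine and a further 180 s read for potentiation.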
D2 ag-2: HTS Assay for Allosteric Agonists of the Human D2 Dopamine Receptor: Primary Screen for Agonists; D(2) dopamine receptor (Homo sapiens), P14416; activation, % at 2 µM; 0.53% of 340,000 active; HEK293 T-REx D2 cells, calcium flux agonist mode; AID 485358, 2010;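 active = activation over 3 SD above normal in the single-dose calcium agonist read, cut at about 30% in these data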; note: 0% is about no effect
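Tetracycline-induced HEK293 Trex cells with D2 receptor force-coupled to calcium signaling, plated overnight at 30 C and loaded with no-wash calcium dye. Calcium flux read kinetically for 180 s after compound addition; responses flag agonists.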
D2 antag: HTS Assay for Allosteric Antagonists of the Human D2 Dopamine Receptor: Primary Screen for Antagonists | D(2) dopamine receptor (Homo sapiens), P14416 | AID 485344, 2010 | inhibition, % at 10 µM | 2% of 340,000 active | HEK293 TREx D2 cells, calcium flux, dopamine EC80; in the data active = inhibition above about 30%; inactive = below that, where a call was filed; note: 0% is about no effect
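HEK293 T-REx D2 cells, tet-induced, calcium dye no-wash. Cpd pintool add, 180 s kinetic, then EC80 DA, 180 s kinetic. Ca flux read.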
An asterisk follows results filed as active; ? = inconclusive; · = no result given.

SMILES	D2 ag-1	D2 PAM-1	D2 PAM-2	D2 ag-2	D2 antag
NC(=O)Cn1c(=O)n(CCCCCC(=O)NCc2ccccc2Cl)c(=O)c2sccc21	·	·	-1.7	-0.4	·
O=S(=O)(c1ccc2[nH]c3c(c2c1)CCCCC3)N1CCN(c2cccc(Cl)c2)CC1	·	·	-8.5	0.8	·
Cc1cc(C)n2nc(CNC(=O)c3ccc(Cl)cc3)nc2n1	·	·	-0.8	0.7	·
OC(c1ccccc1)C1CN(Cc2ccccc2)CCC1(O)c1ccccc1 (stereo unspecified)	-1.8	-33.8	-15.2	0.6	-7.7
Cc1ccc(C)c(N2CCN(CCCNC(=O)CCC(=O)N3CCOc4ccc(Cl)cc43)CC2)c1	·	·	-22.6	4.5	55.7*
COc1ccc(OC)c(C(=O)NC(CC(N)=O)c2ccc(N3CCN(c4ccccn4)CC3)c([N+](=O)[O-])c2)c1 (stereo unspecified)	1.9	-8.6	-1.0	-1.1	31.7*
COc1ccc(-c2cn3nc(SCC(=O)Nc4cccc(C)c4C)ccc3n2)cc1	·	·	8.1	·	·
N/C(COc1ncn(-c2ccccc2)n1)=N\S(=O)(=O)c1ccc(Cl)cc1Cl	-1.7	4.4	32.3*	1.1	-3.0
Clc1ccccc1CN1CCN(CCCc2ccccc2)CC1	-4.1	-20.9	-25.3	0.1	65.4*
O=C(O)C1C2CCC(C2)C1C(=O)NCCc1ccccc1 (stereo unspecified)	-1.0	-1.4	-13.5	35.7*	9.8
CCOC(=O)c1cc(C)nc(SC)c1C#N	4.4	1.5	9.5	0.6	30.7*
Cn1c(CCCOc2ccc(Cl)cc2Cl)nnc1SCC(=O)Nc1nccs1	2.1	0.1	1.7	0.6	31.9*
CC(=O)Nc1sc(N/N=C/c2ccccc2F)nc1-c1ccc(C)cc1	40.6*	15.4	-2.0	-1.9	4.6
CCOC(=O)N1CCC(N2CCCC(C(=O)c3cc(C)c(OC)c(C)c3)C2)CC1 (stereo unspecified)	-2.2	-5.6	·	·	·
CCc1nnc(NC(=O)COc2ccc(N(C)S(=O)(=O)c3ccc(C)cc3)cc2)s1	-11.8	-12.9	-7.7	11.6	39.9*
FC(F)Oc1ccc(/C=N/c2c(-c3ccc(OC(F)F)cc3)nc3n2CCS3)cc1	-0.2	-9.0	34.6*	-0.3	-7.6
CCN(CC)CCNC(=O)c1ccc(Sc2ccc(Cl)cc2)c(NC(C)=O)c1	-6.0	-18.1	-30.8	-0.1	36.0*
Cc1cc(C)c(S(=O)(=O)N2CCN(C(=O)N(C)C)CC2)c(C)c1	-1.5	-6.4	31.8*	-0.2	-4.7
CCS(=O)(=O)N1CCCc2cc(C(=O)Nc3cc([N+](=O)[O-])ccc3C)ccc21	·	·	-23.5	-0.6	·
OCCC1CN(Cc2cccc3nccnc23)CCN1C1CCCC1 (stereo unspecified)	0.8	-15.9	-11.1	0.4	-10.5
CCc1nnc2n1N=C(c1ccc(OC)cc1)CS2	-2.7	-6.8	4.1	0.1	34.1*
C#Cc1ccc(CN2CCN(CCCc3ccccc3)C(CCO)C2)cc1 (stereo unspecified)	1.2	-25.9	-19.0	-0.1	74.7*
COc1cccc(CNC(=O)CCn2nc(C)c3c(C)n(-c4ccccc4)nc3c2=O)c1	·	·	-1.2	-1.2	·
CC1CN(C(=O)/C(C#N)=C2\N=C(NC(=O)c3ccccc3Cl)c3ccccc32)CC(C)O1 (stereo unspecified)	·	·	2.0	-0.1	58.9*
CCOc1cc(C=O)ccc1OCCSc1ccc(C)cc1	-3.5	2.2	-8.3	0.7	39.6*
SMILES	D2 ag-1	D2 PAM-1	D2 PAM-2	D2 ag-2	D2 antag
CCCc1nnc2n1N=C(c1ccc(OC)c(OC)c1)CS2	0.1	1.7	89.1*	1.1	13.2
O=C(c1ccc(S(=O)(=O)c2ccccc2Cl)c([N+](=O)[O-])c1)N1CCN(Cc2ccccc2)CC1	?	77.9*	6.8	9.2	-7.2
Cc1ccc(C(=O)NNC(=S)NC(=O)c2ccc(Cl)cc2Cl)cc1	-1.7	0.8	-22.8	70.1*	-1.1
CN(C)c1ccc(CN2CCc3nc(N4CCN(c5ccccn5)CC4)ncc3C2)cc1	·	·	-14.0	·	·
Cc1ccc(NC(=S)NC(NC(=O)c2ccco2)C(Cl)(Cl)Cl)cc1 (stereo unspecified)	-0.4	-16.4	-1.8	0.7	-3.4
N#C/C(=C\c1cc(Br)c(O)c(Br)c1)c1nc2ccccc2c(=O)[nH]1	·	·	-1.9	·	·
CCOc1ccc(NC(=O)CN(C)Cc2ccc3c(c2)OCO3)cc1S(=O)(=O)N1CCCC1	6.4	-1.2	-22.3	0.1	58.2*
C=CCn1c(SCC(=O)Nc2sccc2C#N)nc2sc(C)c(C)c2c1=O	1.2	-11.8	-0.7	0.6	32.2*
CN(CC(=O)Nc1cccc(F)c1)C(=O)c1ccc2c(c1)S(=O)(=O)N=C1CCCCCN12	-5.1	-12.0	31.5*	1.5	-0.7
O=C(NC1CCCC1)C(c1ccncc1)N(Cc1cccs1)C(=O)c1csnn1 (stereo unspecified)	-1.8	-12.2	2.7	-0.7	35.6*
COc1cccc(NC(=O)Cn2c(=O)n(CCCCC(=O)NCc3ccc4c(c3)OCO4)c(=O)c3ccccc32)c1	·	·	-0.5	1.0	·
CCS(=O)(=O)c1ncc(Cl)c(C(=O)N(Cc2ccccc2)Cc2ccco2)n1	·	·	5.7	6.7	·
O=c1nc(/C=C/c2ccccc2C(F)(F)F)cc(C(F)(F)F)[nH]1	-2.7	-9.8	8.8	-2.2	32.2*
Cn1cc(CN2CCN(c3ccccc3)CC2)c2ccccc21	7.3	-10.1	-15.8	74.1*	80.9*
COc1ccc(NC(=O)C/C(C)=N/NC(=O)c2ccccn2)c(OC)c1	4.5	-5.3	30.1*	-1.0	15.1
COc1ccc(C2=Nn3c(nnc3-c3ccccc3)SC2)cc1OC	-2.3	-3.1	23.1	0.6	-2.7
CC(=O)N1CCN(C(=S)NC(=O)C23CC4CC(CC(C4)C2)C3)CC1	-1.2	-13.5	33.9*	0.3	-3.0
Cc1nc(SCC(=O)Nc2ccccc2Cl)oc1C	-1.1	4.5	0.0	0.0	31.2*
O=C(CCNC(=O)c1ccc([N+](=O)[O-])cc1)NC1CCCc2ccccc21 (stereo unspecified)	0.0	4.5	-21.5	-0.1	32.3*
CCc1nn(CC(=O)N(CC)Cc2ccccc2)c(=O)c2cc3occc3n12	·	·	1.4	·	·

Screening results from PubChem.
